Here are results for 91 compounds from PubChem BioAssay AID588473 (Sanford-Burnham Center for Chemical Genomics, 2011).

The structures appear in SMILES notation. The whole screen tested about 350,000 compounds, of which about 1,600 (0.46%) were called active. The sample holds actives, similar compounds and a random draw of the others, so the mix is not that of the screen. A number with no mark means an inactive call.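 How the source made its calls: active means activation of at least 50%, plus an integration ratio under a set limit after plate pattern correction; inactive means the rest.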

In this experiment the test system is CRF-binding protein / CRF receptor 2 complex (human). The experiment in a line: agonists of CRF-BP/CRF-R2 complex, primary screen, cell-based, HEK293, calcium dye fluorescence, uHTS (AID 588473).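 Further: plate controls were neutral control wells without compound for no effect and CRF at EC100 for full effect.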 Particulars: calcium dye fluorescence (FLIPR), at 13.2 µM, active compounds read high, percent of saturating CRF peptide response.
As to `COc1ccc(-c2ocnc2C(=O)Nc2ccc3c(c2)CCC3)cc1`, the activation is 1.68%.

Consider `CC1CCN(c2ccc3c(c2)S(=O)(=O)c2cc(C(=O)O)ccc2C3=O)CC1`, for which the activation was 3.35%.

Turning to `Cc1csc(=O)n1CC(=O)OCC(=O)N(CC(C)C)c1c(N)n(Cc2ccccc2)c(=O)[nH]c1=O`, the activation was -0.29%.

In the case of `NS(=O)(=O)c1ccc(-c2ccc(/C=C3\SC(=O)NC3=O)o2)cc1`, the activation was -4.11%.

Regarding `CCCc1nc2c(c(=O)c3ccccc3n2C)c(=O)n1C1CCCCCC1`, the activation was 137% (active).

In the case of `CC(N=Cc1nc(-c2ccccc2)oc1O)c1ccccc1` (stereo unspecified), the activation was -5.27%.

For the compound `CCOC(=O)/C(C#N)=C/c1ccc(N2CCN(Cc3ccccc3)CC2)cc1`, the activation was 100% (active).

On to `CCN(CC)c1ccc(NC(=O)C2CCC(CNc3c(N4CCCC4)c(=O)c3=O)CC2)c(C)c1` (stereo unspecified), for which the activation was -1.59%.

As for `CSc1cccc(NC(=O)CN2C(=O)COc3ccc(S(=O)(=O)N4CCOCC4)cc32)c1`, the activation was -1.06%.

For `Cc1ccc(C(=O)N/C(=C/c2ccco2)C(=O)NCCc2c[nH]c3ccccc23)cc1C`, the activation is -0.5%.

In the case of `CN(C)S(=O)(=O)c1ccc(C(=O)NCC2(N3CCOCC3)CCCCC2)cc1`, the activation was 0.88%.

Turning to `CCN(C(=O)Cc1nc(N)n[nH]1)C1(C(=O)Nc2ccccc2)CCCCC1`, the activation was 1.43%.

Take `O=C(NCCc1c[nH]c2ccccc12)C1CCN(Cc2ccc(Br)cc2)CC1`: the activation was 7.6%.

For the compound `O=C(N/N=C/c1sc(N2CCCCC2)nc1-c1cccs1)c1cccnc1`, the activation was 62.8% (active).

Regarding `Cc1cccn2c(=O)c3cc(C(=O)NCCN4CCOCC4)c(=N)n(Cc4cccnc4)c3nc12`, the activation is -0.12%.

Turning to `CCOc1cc(/C=C(\C#N)c2nc(-c3cccs3)c(NC(C)=O)s2)ccc1O`, the activation is 222% (active).

As to `CCCCN1C(N)=NC[C@@H]1CC1CCCCC1`, the activation is -0.4%.

Regarding `COc1cccc2cc(S(=O)(=O)c3ccc(C)cc3)/c(=N/NS(=O)(=O)c3ccc(C)cc3)oc12`, the activation is 2.38%.

As for `CCOc1ccc(C(=O)NC2CCN(C(=O)Nc3ccccc3OC)CC2)cc1`, the activation was 1.14%.

For the compound `Oc1ccc(-c2nncn2-c2ccccc2)cc1`, the activation is 0.43%.

On to `CC1=CC(=C(C#N)c2nc3ccccc3s2)C=C(C)N1c1ccc(F)cc1F`, for which the activation was 119% (active).

Turning to `COC(=O)C1=C(C(=O)c2ccc(C)cc2)C(c2ccccc2)n2nnnc2N1` (stereo unspecified), the activation is -0.02%.

With `COc1cc(OC)cc(C(=O)NC(C(=O)N2CCC2)C(C)C)c1` (stereo unspecified), the activation is 2.01%.

With `O=C(Nc1cc2c3c(c1)C1CCCC1CN3CC1CCCC21)c1ccc([N+](=O)[O-])cc1` (stereo unspecified), the activation was -3.97%.

With `NS(=O)(=O)c1ccc(NC(=O)COC(=O)c2c3c(nc4ccccc24)/C(=C\c2ccc4c(c2)OCO4)CCC3)cc1`, the activation was 0.53%.

`COC(=O)c1c(CCl)noc1C(=O)NC(C)C`: the activation is 0.17%.

For `COc1cccc2cc(C(N)=O)/c(=N\NC(=O)c3ccccc3)oc12`, the activation is -2.1%.

In the case of `Cc1nn(C(C)(C)C)c(OC(=O)CC(C)C)c1S(=O)(=O)c1ccccc1`, the activation is 4.7%.

Regarding `COc1ccc(NC(=O)N(C)C[C@H]2Oc3ncc(C#C[C@@H](C)O)cc3C(=O)N([C@H](C)CO)C[C@H]2C)cc1`, the activation was 5.65%.

Take `Cc1ccc(S(=O)(=O)N2CCCCC2)cc1NC(=O)c1cccnc1`: the activation was 6.52%.

As to `COc1ccc([C@H]2CC(=O)C=C(/C=C/c3ccc(Cl)cc3)C2)cc1`, the activation was 2.34%.

As to `CCN(CC)CCCC(C)n1c2nc(=O)[nH]c(=O)c-2nc2cc(Cl)ccc21` (stereo unspecified), the activation is 192% (active).

With `Cn1cccc1/C=C1\SC(=S)N(NC(=O)c2ccc(Cl)cc2)C1=O`, the activation was 0.66%.

For `CC(C)(C)C1CCc2c(sc3nc(SCC(N)=O)nc(N)c23)C1` (stereo unspecified), the activation was 0.65%.

For `CC(C)CCNC(=O)CC1C(=O)N(Cc2ccccc2)C(C)c2nc3ccccc3n21` (stereo unspecified), the activation was -1%.

`O=C(CCN1CCN(c2ccccc2)CC1)NNC(=S)Nc1ccccc1`: the activation is -0.17%.

Consider `NS(=O)(=O)c1ccc(CNC(=S)NC(=O)c2ccco2)cc1`, for which the activation is -6.68%.

`COc1ccc(NC(C(=O)Nc2cccc(C(C)=O)c2)c2ccccc2)cc1` (stereo unspecified): the activation was -0.34%.

On to `Cc1ccc(C(=O)N/N=C/c2sc(=O)n(Cc3cccc(C(=O)O)c3)c2Cl)cc1`, for which the activation was 1.16%.

With `CCCNC(=O)c1ccc(N2CCC3(CC2)CC(c2ccc(Cl)cc2)=NO3)c([N+](=O)[O-])c1`, the activation is 0.95%.

With `Cc1cc(Cl)ccc1C(=O)C1CCCN(C(=O)c2ccc3c(c2)OCO3)C1` (stereo unspecified), the activation is -0.83%.

Consider `CC(C)c1nc(CNC(=O)CC2C(=O)NCCN2Cc2ccoc2)cs1` (stereo unspecified), for which the activation was 3.31%.

In the case of `CCOC(=O)c1c(NC(C)=O)sc2c(O)c(Br)ccc12`, the activation is 1.34%.

`CCOc1ccc2nc(C(=O)N3CCCC(C)C3)sc2c1` (stereo unspecified): the activation is 0.48%.

For the compound `O=[N+]([O-])c1cc(Br)c(O)c(/C=N/Nc2nc3ccccc3s2)c1`, the activation was 82.8% (active).

As for `O=C(Nc1ccccc1C(F)(F)F)N1CCCC1c1cccnc1` (stereo unspecified), the activation is 0.09%.

Take `C#CCN(N(C)c1ncc(C(F)(F)F)cc1Cl)S(=O)(=O)c1ccc2ccccc2c1`: the activation was 64.8% (active).

Consider `O=C(/C=C/c1ccc(N2CCOCC2)cc1)c1ccccc1`, for which the activation is 89.1% (active).

Take `O=C(Nc1ccc2ccccc2c1)/C(=C\c1ccc2c(c1)OCO2)NC(=O)c1ccco1`: the activation is 1.15%.

For the compound `CC(Oc1ccc2ccccc2c1)C(=O)NNC(=S)NC(=O)c1ccco1` (stereo unspecified), the activation was 58.2% (active).

In the case of `O=C1CCC/C=C/C[C@@H](CC(=O)N(CCO)Cc2ccccc2)C(=O)NC[C@H](c2ccccc2)O1`, the activation is -0.44%.

Consider `Cc1ccc(-n2c(C)cc(C(=O)CSc3nnc4ccccn34)c2C)cc1`, for which the activation is -0.98%.

As for `CCOC(=O)N1CCN(C(=O)c2nn(-c3ccc(C)cc3)c(=O)c3c2c2ccccc2n3C)CC1`, the activation was 3.98%.

For `CC(=O)NC(CC(=O)Nc1nccs1)c1ccccc1` (stereo unspecified), the activation was 2.22%.

As to `COc1ccc(CCNC(=O)CN(c2ccccc2)S(=O)(=O)c2ccccc2)cc1`, the activation is -0.58%.

As for `COC(=O)c1ccc(C(=O)OC)c(NC(=S)N2CCN(c3cc(Cl)ccc3C)CC2)c1`, the activation was 2.16%.

`COc1ccc(N2CCN(C(CNS(=O)(=O)c3ccc(C)cc3)c3ccccc3)CC2)cc1` (stereo unspecified): the activation was -2.07%.

With `CCC(=O)Nc1cc(C(F)(F)F)ccc1N1CCCC1`, the activation was -0.05%.

For the compound `COc1ccc(-c2nnc(NC(=O)CS(=O)(=O)c3ccc(Cl)cc3)o2)c(OC)c1`, the activation is -1.55%.

As for `CCN1/C(=C\c2ccc3ccccc3[n+]2CC)Sc2cc(C)ccc21`, the activation was 200% (active).

With `Cc1cccc(OCC(=O)Nc2ccc(NC(=O)c3ccco3)c(C)c2)c1`, the activation was 0.25%.

As for `CC1(C)SC2c3ccccc3C(=O)N2[C@@H]1C(=O)NCc1ccco1` (stereo partly specified), the activation was -0.83%.

`Cc1noc(C)c1COc1ccc(C(=O)NCCOc2ccccc2)cc1`: the activation is 3.12%.

In the case of `C=CCC1=C/C(=C\c2c(N)n3nc(CC(=O)N4CCOCC4)sc3nc2=O)C=C(OC)C1=O`, the activation is 83.2% (active).

In the case of `COc1ccccc1C(=O)Nc1ccccc1C(=O)Nc1ccccc1`, the activation is 0.57%.

Consider `CCN(CC)S(=O)(=O)c1ccc(Cl)c(C(=O)NC(C)C(c2cccs2)N2CCCC2)c1` (stereo unspecified), for which the activation was 0.2%.

For the compound `COc1cccc(CNS(=O)(=O)c2ccc3c(c2)N(C(C)=O)CCS3)c1`, the activation is 1.61%.

Regarding `O=C(O)c1cc([N+](=O)[O-])c(Nc2cccc3ccccc23)c([N+](=O)[O-])c1`, the activation is -0.94%.

Consider `Cc1cc2nc3c(=O)n(Cc4ccccc4)c(=O)[nH]c3nc2cc1N`, for which the activation was 89.5% (active).

With `COc1cc(C)ccc1OCC(=O)OCC(=O)c1ccc[nH]1`, the activation was 2.06%.

With `COc1cc(C)c(C)cc1S(=O)(=O)N1CCCc2ccccc21`, the activation is 53.4% (active).

As for `CC(NC(=O)c1ccc(Cl)cc1)C(=O)N1CCCCC1` (stereo unspecified), the activation is 0.19%.

In the case of `COc1ccc(Br)cc1CN(C)CC(=O)Nc1cc([N+](=O)[O-])ccc1OC`, the activation is 0.1%.

Turning to `CCn1nnnc1SCC(=O)c1ccc(C)cc1C`, the activation is 1.45%.

For the compound `O=C(O)C1OC(C(=O)O)C2C1C(F)(F)C2(F)F` (stereo unspecified), the activation is 0.58%.

Consider `COc1ccc(/C=C2/SC(=O)N(CCCCCC(=O)Nc3ccccc3C(=O)O)C2=S)cc1`, for which the activation was -2.58%.

On to `CCCn1nc(NC(=O)C(C)C)c2cc3cc(OC)ccc3nc21`, for which the activation was -3.44%.

In the case of `CC(c1cccnc1)N(CCN(C)C)C(=O)Nc1ccc(Cl)c(Cl)c1` (stereo unspecified), the activation is 0.52%.

Regarding `Cc1nn(C)cc1N1C(=O)c2cccc3c(N)ccc(c23)C1=O`, the activation was 200% (active).

As for `COCCCNC(=S)N(CCN(C)C)Cc1cc2cc3c(cc2[nH]c1=O)OCCO3`, the activation was 0.16%.

As for `O=C(CCN1C(=O)c2ccccc2C1=O)Nc1cccc(F)c1`, the activation was -0.06%.

As to `Cc1nn(C)c(C)c1C(C)NC(=O)c1ccc(OC2CCN(Cc3ccccn3)CC2)cc1` (stereo unspecified), the activation is 3.71%.

In the case of `N#C/C=C(/c1ccc(F)cc1)N1CCOCC1`, the activation is -1.81%.

Take `COc1cccc(-c2nnc(NC(=O)c3ccc(S(=O)(=O)N(CC(C)C)CC(C)C)cc3)o2)c1`: the activation is 98.1% (active).

Turning to `CN(C)c1ccc(/C=C2\NC(=S)N(Cc3ccccc3)C2=O)cc1`, the activation is 191% (active).

Regarding `Cc1ccc(C)c(NC(=O)COC(=O)Cn2c(C)csc2=O)c1`, the activation is 1.31%.

Take `CC1=C/C(=N\S(=O)(=O)c2ccccc2)C(C(C)C)=CC1=O`: the activation is 81.3% (active).

In the case of `O=C(COC(=O)C1(c2ccc(F)cc2)CCCC1)N1CCNC1=O`, the activation was -1.56%.

On to `Cc1cc(S(=O)(=O)c2cc3ccc(O)c(C)c3oc2=O)ccc1F`, for which the activation is 91.1% (active).

As to `CC(C)(C)SCCNC(=O)c1cccc([N+](=O)[O-])c1`, the activation was -0.01%.

As to `COc1ccc(C2CC(c3cccs3)Nc3nnnn32)cc1` (stereo unspecified), the activation was -1.43%.
